Outcome and AC50 data for ten compounds are collected here from PubChem BioAssay (EPA / NIEHS).

Results filed as inconclusive are left out. Activity calls are given as the source filed them. The calls were made as follows: active = hit-call score of the fitted dose curve at least 0.9, where 1 is the maximum; inconclusive = response in the unintended direction; inactive = score below 0.9.

For orientation: AC50 means the concentration at which the activity in the assay is half-maximal.

Sequence of Estrogen receptor beta (Homo sapiens) (Q92731 whole entry, looked up, the tested form may be a part): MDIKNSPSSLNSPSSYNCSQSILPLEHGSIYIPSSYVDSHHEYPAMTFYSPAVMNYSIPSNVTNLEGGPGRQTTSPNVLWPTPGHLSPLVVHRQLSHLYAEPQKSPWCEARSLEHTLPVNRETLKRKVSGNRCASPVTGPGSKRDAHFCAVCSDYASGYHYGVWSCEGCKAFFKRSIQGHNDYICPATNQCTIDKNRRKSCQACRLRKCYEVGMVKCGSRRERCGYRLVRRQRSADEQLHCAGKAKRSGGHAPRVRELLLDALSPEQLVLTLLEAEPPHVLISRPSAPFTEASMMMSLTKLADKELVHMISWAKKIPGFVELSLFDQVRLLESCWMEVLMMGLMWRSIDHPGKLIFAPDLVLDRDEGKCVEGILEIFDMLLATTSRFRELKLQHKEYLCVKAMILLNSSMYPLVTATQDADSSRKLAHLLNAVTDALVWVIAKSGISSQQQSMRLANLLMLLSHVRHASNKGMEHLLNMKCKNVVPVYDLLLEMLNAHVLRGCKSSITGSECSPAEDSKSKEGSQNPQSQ
Sequence of PGR (gene 5241) (P06401 whole entry, looked up): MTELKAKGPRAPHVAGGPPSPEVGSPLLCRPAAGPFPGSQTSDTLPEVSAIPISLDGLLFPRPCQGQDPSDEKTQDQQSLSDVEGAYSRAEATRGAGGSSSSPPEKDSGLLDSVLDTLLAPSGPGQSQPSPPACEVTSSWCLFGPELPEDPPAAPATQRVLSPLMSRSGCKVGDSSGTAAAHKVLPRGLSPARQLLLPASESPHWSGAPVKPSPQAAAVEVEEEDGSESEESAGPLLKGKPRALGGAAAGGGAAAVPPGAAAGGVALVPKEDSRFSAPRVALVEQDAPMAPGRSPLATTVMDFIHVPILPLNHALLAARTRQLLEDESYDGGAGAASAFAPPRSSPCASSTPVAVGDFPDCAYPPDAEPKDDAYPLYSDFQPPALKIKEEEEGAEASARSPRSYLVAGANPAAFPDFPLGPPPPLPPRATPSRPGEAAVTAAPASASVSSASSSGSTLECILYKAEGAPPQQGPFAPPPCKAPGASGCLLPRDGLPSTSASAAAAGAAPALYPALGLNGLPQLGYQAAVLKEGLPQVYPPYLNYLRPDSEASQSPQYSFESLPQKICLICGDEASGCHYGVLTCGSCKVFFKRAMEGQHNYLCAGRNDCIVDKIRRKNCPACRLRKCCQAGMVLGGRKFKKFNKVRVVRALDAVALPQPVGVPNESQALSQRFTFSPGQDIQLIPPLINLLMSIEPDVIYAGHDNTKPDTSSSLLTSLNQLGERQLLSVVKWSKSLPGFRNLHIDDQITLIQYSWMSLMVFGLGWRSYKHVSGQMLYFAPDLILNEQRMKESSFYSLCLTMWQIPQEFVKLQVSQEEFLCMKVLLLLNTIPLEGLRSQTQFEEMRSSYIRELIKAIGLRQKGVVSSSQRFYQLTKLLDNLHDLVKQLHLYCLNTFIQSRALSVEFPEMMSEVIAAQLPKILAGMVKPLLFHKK

The first assay has as its target Estrogen receptor beta (Homo sapiens) (UniProt Q92731). Briefly: OT_ER_ERbERb_0480: Odyssey Thera (OT) 8-hour HEK293T Protein-Complementation Assay for Estrogen Receptor-beta/-beta Homodimer (AID 2283357).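 Also: active means signal gain over DMSO baseline.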 The method in brief: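 ER-beta LBD homodimer PCA stably expressed in HEK293T; 8 h compound exposure, then formaldehyde fixation and Draq5 staining. Gain in nuclear/cytoplasmic fluorescence intensity versus DMSO vehicle, read on laser scanning cytometer.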
Take `CCN=C1C=CC(=C(c2ccc(N(CC)CC)cc2)c2ccc(N(CC)CC)cc2)c2ccccc21`: the call was inactive.

For the compound `CCCCCCCCn1sc(Cl)c(Cl)c1=O`, the outcome was inactive.

For `CCCCCCCCCCCCCC[P+](CCCC)(CCCC)CCCC`, the compound was classed as inactive.

Regarding `CCCCCCCC/C=C\CCCCCCCC(=O)OCC(O)CO` (stereo not given), the compound was called inactive.

Turning to `CCN=c1cc2oc3cc(NCC)c(C)cc3c(-c3ccccc3C(=O)OCC)c-2cc1C`, the concentration at half-maximal activity (AC50) is 55.1 µM (active).

The target in a further assay is PGR (gene 5241) (UniProt P06401). Kind of assay: NVS_NR_hPR: NovaScreen (NVS) Nuclear Receptor Binding Assay for human Progestron Receptor (PR) (AID 2283360).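 Also: active means loss of bound radioligand signal versus DMSO baseline.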 The method in brief:
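T47D lysate; tritiated or iodinated radioligand; scintillation count at 18 h. DMSO = negative control/baseline. Primary: 25 uM, duplicate. Secondary: concentration series for actives.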
Turning to `C[C@]12CC[C@H]3C(=CCc4cc(O)ccc43)[C@@H]1CCC2=O`, the AC50 was 46.7 µM (active).

On to `c1ccc(C[P+](c2ccccc2)(c2ccccc2)c2ccccc2)cc1`, for which the compound was classed as inactive.

`CCN(CC)c1ccc(C=O)c(O)c1`: the AC50 is 41.7 µM (active).

Regarding `Oc1ccc(C2(c3ccc(O)c(C4CCCCC4)c3)CCCCC2)cc1C1CCCCC1`, the compound was classed as inactive.

`CCN(CC)c1ccc(C=O)cc1`: the AC50 was 41.5 µM (active).
